Compound activity: PubChem BioAssay, several laboratories
This is a sample that favours compounds with a hit; in the whole collection about 1.6% have one here.
eIF4H FP inh: inhibitors of RNA binding by human eIF4H; eIF4H fluorescence polarization binding assay; Q15056; inhibition, % at 35 µM; AID 2012; 0.94% of 290,000 active;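 note: calls also rest on retests at 20 µM and on dose response follow-up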
PERK inh: inhibitors of human PERK kinase. CHO PERK-DD fusion, SEAP luminescence translation reporter. inhibition, % at 5.6 µM. 0.17% of 220,000 active. AID 1416;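 active = inhibition above the mean inhibition of all tested compounds plus 3 SD, set separately per screening campaign, cut at about 2.9% in these data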;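 note: PERK kinase domain activated by AP20187 dimerizer at 100 nM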
eIF4E-4G inh: eIF4E/eIF4G interaction inhibition in translation initiation | 0.37% of 220,000 active | AID 782 | inhibition, % at 21.7 µM | TR-FRET eIF4E-eIF4GI(517-606) binding, 2 h | P63073+Q04637;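 active = inhibition above about 30%, limit read from the data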
MLLE-PAM2 inh: inhibitors of microRNA-mediated deadenylation, human PABP1 MLLE binding | inhibition, % at 20 µM | P11940 | 0.36% of 360,000 active | GST-MLLE / FITC-PAM2 fluorescence polarization; in the data active = inhibition above about 35%, passing the limit was not always enough
PABP FP inh: PABP-poly(A) binding inhibition | P11940 | inhibition, % at 35 µM | 1% of 290,000 active | PABP-poly(A) RNA binding, fluorescence polarization;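 note: calls also rest on retests at 20 µM and on dose response follow-up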
Hits are given with their value; . = inactive; ? = inconclusive; / = no result shown; + = active, no number; [ ] = another dose, or the depositor's remark. Unless noted, the rule behind the calls is not given here.

SMILES	eIF4H FP inh	PERK inh	eIF4E-4G inh	MLLE-PAM2 inh	PABP FP inh
O=C(NCc1cccnc1)/C(=C/c1ccco1)NC(=O)c1ccccc1	.	.	.	.	.
C=CCn1c(C)cc(C(=O)COc2ccc(C)nc2[N+](=O)[O-])c1C	?	.	.	.	.
Cc1cc2ncn(N)c2cc1C	.	.	.	.	.
CN1CC=C2C(C#N)=C(N)C(C#N)(C#N)C(c3cccc(Cl)c3Cl)C2C1 (stereo not drawn)	121.5	.	.	.	.
CC(=O)Nc1ccc(SCC(=O)N(C)CC(=O)Nc2ccccc2Cl)cc1	/	/	/	.	/
CCOc1ccc(-c2ccc(/C=C3/C(=N)N4C(C)=CSC4=NC3=O)o2)c([N+](=O)[O-])c1	79.6	.	.	.	5.9
Cc1ccc(C(C)C)c(Oc2nnnn2-c2ccccc2)c1	.	.	.	.	.
Cn1c(SCCCC(=O)c2ccc(F)cc2)nnc1-c1ccncc1	.	.	.	.	.
Cc1cc(C)n2nc(SCc3cc(=O)oc4cc(O)ccc34)nc2n1	?	.	.	/	46
CC1CN(S(=O)(=O)c2cccc(C(=O)OCc3cc(=O)oc4cc(O)ccc34)c2)CC(C)O1 (stereo not drawn)	.	.	/	.	.
CC(=O)c1ccc2cccc3c2c1N=CN3C	72	.	.	.	.
NS(=O)(=O)c1ccc(NC(=O)c2c(F)cccc2Cl)cc1	.	.	.	.	.
O=C1NC(=O)N2CCSC2(Cc2ccccc2)N1 (stereo not drawn)	/	/	/	41.2	/
CC1=NOC(=O)/C1=C\c1ccc(-c2ccc(Cl)cc2Cl)o1	55	.	.	.	.
Cc1csc2c(=O)sc(NC(=O)c3ccc(F)cc3Cl)nc12	.	.	.	.	.
COC(=O)C1C2C=CC3(CN(Cc4ccco4)C(=O)C13)O2 (stereo not drawn)	.	.	.	.	.
COc1ccc(NC(=O)c2ccccc2SC)cc1	.	.	.	.	.
CC1=NOC(=O)/C1=C/c1ccc(N(C)C)cc1	?	.	.	/	?
COc1cccc(CN(C)CC(=O)NC(=O)NCc2ccco2)c1	50	.	.	.	30
Oc1ccc(CNc2ccccc2)c2cccnc12	.	.	.	41.2	.
CCCCC1=CC2=C(c3ccco3)C(=O)C(C)(OC(=O)c3ccc(OC)cc3)C(=O)C2=CN1Cc1ccccc1 (stereo not drawn)	.	/	.	.	40
CCn1c(C)cc(C)c(C#N)c1=O	.	.	.	.	.
Cc1cccc(OC(=O)n2c(=S)oc3cc(Cl)ccc32)c1	?	.	.	.	86
Cc1ccc(-c2csc3ncnc(OCC(=O)NC(=O)NCc4ccco4)c23)cc1	20.6	.	.	.	.
O=C(CNC(=O)c1cccc(OC(F)F)c1)OCc1cc(=O)n2cc(Br)ccc2n1	.	.	.	.	+
SMILES	eIF4H FP inh	PERK inh	eIF4E-4G inh	MLLE-PAM2 inh	PABP FP inh
CCOC(=O)c1c(-c2cccc([N+](=O)[O-])c2)csc1NC(=O)CCCOc1ccccc1	.	.	75.5	.	.
O=C(Nc1ccccc1Cc1ccccc1)c1ccccc1NS(=O)(=O)c1ccc(Cl)s1	.	.	.	.	.
O=C(CN1CCCC1)NC12CC3CC(CC(C3)C1)C2	.	.	.	.	.
Fc1cccc(Cl)c1C1Nc2cccc3cccc(c23)N1	95.6	/	/	.	87.1
CN1CCN(CC(=O)Nc2sc3c(c2C(=O)Nc2ccccc2)CCCC3)CC1	.	/	/	.	60
COC(=O)c1c(NC(=S)Nc2cc(OC)c(Cl)cc2OC)sc2c1CCCCC2	.	.	.	47	.
O=C1c2ccccc2C(=O)c2c1cccc2N(CCO)CCO	?	/	/	41.1	?
COc1ccc(-c2ccc(C(=O)NCCN(C)C)c3occc23)c(C)c1	/	/	/	.	/
CC1CCCCN1C(=O)Cn1nnc(-c2cccnc2)n1 (stereo not drawn)	?	.	.	49	.
Cc1sc(N/N=C/c2cccs2)nc1-c1ccccc1	.	.	.	.	.
Cc1ccc(NC(=S)NCCN(C2CCCCC2)C2CCCC2)cc1C	+	.	.	.	51
Cc1[nH]c2ccccc2c1/C=C(\C#N)C(=O)NC(C)c1ccccc1 (stereo not drawn)	.	.	.	.	57
CC1CC(C)CN(C(=O)c2ccc(S(=O)(=O)N3CC(C)CC(C)C3)cc2)C1 (stereo not drawn)	.	/	/	.	.
COc1ccc(CNC(=O)/C=C/[C@H]2O[C@@H](n3cnc4c(NC(=O)c5ccccc5)ncnc43)[C@H](O)[C@@H]2O)cc1	/	/	/	.	/
O=C(Nn1c(O)c(C=C2N=c3ccccc3=N2)sc1=S)c1cccc(Cl)c1	.	.	.	.	38
O=c1[nH]c(C(Cl)Cl)nc2sc3c(c12)CCN(Cc1ccccc1)C3	78.1	.	.	.	12.3
C/C(CC(=O)Nc1ccc(C)c(Cl)c1)=N\NC(=O)c1ccco1	.	.	.	.	.
CCO[C@@H]1OC(C(=O)O)=C[C@H](C)[C@H]1CCCO	.	.	.	.	52
O=C(CNS(=O)(=O)c1ccc(Br)cc1)OCc1cc(=O)n2cc(Br)ccc2n1	.	.	.	/	.
COC(=O)c1ccccc1NC(=O)c1ccc2nccnc2c1	.	.	.	.	+
COc1ccc(NC(=S)Nc2ccccc2)cn1	?	.	.	.	.
CCCS(=O)(=O)N1CCN(Cc2ccccc2C(F)(F)F)CC1	.	.	.	.	.
Cc1ccc(-c2csc3ncn(CC#N)c(=O)c23)cc1C	54	/	/	.	34
COc1cccc(NC(=O)CCC(=O)Nc2cccc(OC)c2)c1	.	.	.	.	.
COc1cc(C=Nc2ccccc2C(=O)Nc2ccccc2)cc(OC)c1OC	3.3	.	.	.	110
SMILES	eIF4H FP inh	PERK inh	eIF4E-4G inh	MLLE-PAM2 inh	PABP FP inh
COc1ccc(CNC(=O)C2CCN(c3nnc(N4CCCC4=O)s3)CC2)cc1	90.4	/	/	.	52.4
S=C(Nc1ccc(Cl)cc1)c1sc(N2CCCCC2)nc1N1CCOCC1	79.0	.	.	.	+
Cc1ccc(NC(=O)c2cc(-n3cnnc3)ccc2Cl)cc1	.	.	.	.	.
Cc1cc(NC(=O)CSc2nnc(COc3ccccc3)n2Cc2ccco2)no1	.	.	.	.	.
COc1ccc2cc3c(N)c(C(=O)NCc4ccco4)sc3nc2c1	?	.	.	.	.
O=[N+]([O-])c1cccc(C(=S)N2CCN(c3ccccc3F)CC2)c1	.	.	.	46.4	.
COCCN1C=C2C(=O)C(C)(OC(=O)c3cccs3)C(=O)C=C2C=C1CCCC(=O)OC (stereo not drawn)	.	/	.	.	.
COc1ccnc(NCc2ccc(Cl)cc2)c1C#N	.	.	.	.	.
N=c1n(CCO)c2ccccc2n1Cc1ccccc1Cl	.	.	.	.	.
